Bioassay records (PubChem BioAssay)
FBA Mtb inh – Mtb FBA enzyme inhibitors, primary screen, biochemical, fluorescence, strain H37Rv | inhibition, % at 1 µM | actives 2.3% (n = 360,000) | purified M. tuberculosis FBA, fluorescence read-out;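 also: 0% = vehicle and 100% = reference inhibitor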
BioA inh – M. tuberculosis BioA enzyme inhibitors, primary screen, biochemical, plate reader, single point, HTS; 7,8-diaminopelargonic acid synthase BioA (Mycobacterium tuberculosis); inhibition, % at 9.99 µM; actives 0.096% (n = 360,000); AID 602481, 2012; purified M. tuberculosis BioA enzyme; in the data active = inhibition above about 40%
FadD28 FP inh – inhibitors of FadD28 bisubstrate probe binding, primary screen, biochemical, fluorescence polarization, single point; inhibition, % at 12.5 µM; actives 0.22% (n = 360,000); in the data active = inhibition above about 8.5%, passing the limit was not always enough
Rv3671c inh – Rv3671c serine protease inhibitors, primary screen, biochemical, fluorescence polarization, M. tuberculosis H37Rv; P9WHR9; inhibition, % at 5.96 µM; actives 0.048% (n = 320,000); in the data active = inhibition above about 38%;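 also: extracellular domain of Rv3671c used as enzyme; 0% = enzyme with DMSO and 100% = no enzyme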
Target sequence (P9WHR9 whole entry, looked up, the tested form may be a part): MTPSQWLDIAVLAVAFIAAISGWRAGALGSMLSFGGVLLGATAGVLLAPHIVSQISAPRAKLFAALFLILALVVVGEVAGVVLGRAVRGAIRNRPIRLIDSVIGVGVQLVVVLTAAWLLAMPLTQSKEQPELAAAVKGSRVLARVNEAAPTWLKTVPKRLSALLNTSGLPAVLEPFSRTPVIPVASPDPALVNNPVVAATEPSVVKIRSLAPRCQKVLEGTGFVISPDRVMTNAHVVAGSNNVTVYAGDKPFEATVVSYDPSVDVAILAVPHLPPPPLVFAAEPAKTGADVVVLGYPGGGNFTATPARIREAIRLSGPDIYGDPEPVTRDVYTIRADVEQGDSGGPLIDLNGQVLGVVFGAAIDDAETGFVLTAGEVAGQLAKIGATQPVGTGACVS
GDH-TPI counter-1 – GDH-TPI coupling enzyme inhibitors, primary screen, artefact control for M. tuberculosis FBA inhibitor project, biochemical, absorbance, full deck; GDH-TPI coupled enzyme counterscreen, NADH absorbance; actives 1.2% (n = 360,000); inhibition, % at 4.8 µM; in the data active = inhibition above about 30%;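 also: 0% = DMSO wells and 100% = wells lacking the enzyme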
Mtb FBA confirm – M. tuberculosis aldolase blockers, biochemical, fluorescence, strain H37Rv, confirmation | shares compounds with FBA Mtb inh | purified M. tuberculosis FBA, fluorescence read-out | inhibition, % at 1 µM | actives 78% (n = 5,600) | AID 651616, 2012;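 also: 0% = vehicle wells and 100% = reference inhibitor wells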
GDH-TPI counter-2 – GDH-TPI coupling enzyme inhibitors, artefact control for M. tuberculosis FBA inhibitor project, biochemical, fluorescence, high throughput | GDH-TPI coupled enzyme counterscreen | actives 81% (n = 5,600) | inhibition, % at 1 µM | shares compounds with FBA Mtb inh; in the data active = inhibition above about 10%
Numbers without * were called inactive; . = no result given; + = active, no number. An excerpt weighted towards active compounds, which were near 3% of everything screened. Rule as the data show it, unless noted: active = inhibition above about 27%; inactive = the rest.

SMILES | FBA Mtb inh | BioA inh | FadD28 FP inh | Rv3671c inh | GDH-TPI counter-1 | Mtb FBA confirm | GDH-TPI counter-2
COc1ccccc1C(O)c1ncc(-c2cccc3ccccc23)[nH]1 (stereo unspecified) | 60* | 2 | -1 | . | 11 | + | +
C[C@H](CO)N1C[C@H](C)[C@@H](CN(C)Cc2ccc(F)cc2)Oc2ncc(-c3ccncc3)cc2C1=O | . | 1 | . | . | . | . | .
CCn1c(=O)c2cc(C(=O)NCCC(C)C)sc2c2ccccc21 | 8 | -1 | -3 | -4 | 6 | . | .
COc1ccc(C(=O)C2CCCN(Cc3ccc4nonc4c3)C2)c(OC)c1 (stereo unspecified) | 57* | 2 | -5 | -2 | 3 | 153* | 135*
COCCCn1c(C(=O)NCCN2CCOCC2)cc2c(=O)n3cccc(C)c3nc21 | 78* | 1 | -3 | 4 | 7 | + | 161*
Cc1cc(C)n2cc(CSc3nnnn3-c3ccccc3C)nc2n1 | 7 | 0 | -2 | -3 | -4 | . | .
C[C@@H]1CN([C@@H](C)CO)S(=O)(=O)c2ccc(C#CCN(C)C)cc2O[C@H]1CN(C)Cc1ccc2c(c1)OCO2 | . | -1 | . | . | . | . | .
COc1cc2[nH]c(C(=O)NCC3CCCO3)cc2c(OC)c1OC (stereo unspecified) | 32* | 0 | -2 | -1 | 3 | + | +
COCc1cc(C)nc(N)c1C#N | 29* | 0 | 0 | -4 | 3 | + | +
C[C@@H]1CN([C@H](C)CO)C(=O)Cc2cc(NC(=O)NC3CCCCC3)ccc2O[C@@H]1CN(C)C(=O)Nc1ccc2c(c1)OCO2 | . | 0 | . | . | . | . | .
Cc1ccc(CSc2nc3c(c(=O)[nH]2)C(c2ccncc2)C2=C(CCCC2=O)N3)cc1 (stereo unspecified) | 21 | 3 | -7 | -10 | 7 | . | .
COc1ccc2cc(C(=O)NCc3ccccc3CN3CCCC3)ccc2c1 | 33* | -3 | -2 | -21 | 9 | 115* | 104*
CCN(CC)CCOc1cc2c(nn1)Oc1ccccc1N2C | 56* | . | -2 | 5 | 27 | 164* | 154*
COC(=O)/C=C/c1ccc2c(c1)OCO2 | 7 | -1 | -1 | -1 | 9 | . | .
COc1ccc(C(=O)N2CCN(c3nc4cc(C)cc(C)c4cc3C#N)CC2)cc1 | 11 | -1 | -5 | . | -1 | . | .
C[C@H]1CN([C@@H](C)CO)C(=O)c2cc(-c3ccccc3F)cnc2O[C@H]1CN(C)Cc1ccccc1 | . | 2 | . | . | . | . | .
C[C@H]1C(c2ccc(F)cc2)=NN(c2ccccc2)[C@@H]1CO | 23 | 2 | 0 | . | 13 | . | .
COc1ccc(-c2cnc3c(NC=O)cc(-c4ccc(S(C)(=O)=O)cc4)cn23)cc1OC | 2 | 1 | -1 | . | 12 | . | .
CC(=O)Oc1ccc(C23c4ccccc4C2(OC(C)=O)c2cc(OC(C)=O)ccc23)cc1 (stereo unspecified) | 71* | -1 | -4 | . | 6 | 98* | 85*
CCCCCCC(=O)O | 1 | -1 | -2 | -2 | 6 | . | .
O=C(C[C@@H]1C=C[C@@H](NC(=O)CN2CCOCC2)[C@@H](CO)O1)NCCc1ccccc1 | . | -1 | . | . | . | . | .
COc1ccc(-c2nc3nc(C)cc(C)n3n2)cc1 | 57* | 2 | -3 | -5 | -11 | 49* | 38*
Cn1c(=O)c2cc(NC(=S)NC3CC3)ccc2n1Cc1ccc(F)cc1 | 14 | 2 | -2 | . | 10 | . | .
CCOC(=O)c1c(-c2ccccc2)oc2ccc(OCC(O)CN(C)C)cc12 (stereo unspecified) | 48* | 4 | . | -7 | 6 | 44* | 32*
COc1ccc(NC(=O)CCc2nnc3ccc(NCc4ccco4)nn23)cc1OC | 89* | 0 | -1 | -3 | 1 | 142* | 118*
SMILES | FBA Mtb inh | BioA inh | FadD28 FP inh | Rv3671c inh | GDH-TPI counter-1 | Mtb FBA confirm | GDH-TPI counter-2
CCCCNc1c(-c2ccc(SC3CCCCC3)c(OC)c2)nc2ccc(C)cn12 | 50* | -1 | -4 | 0 | 15 | + | 193*
Nc1ccc2ccccc2c1 | 28* | 0 | 0 | . | 4 | 40* | 34*
COc1ccc(NC(=O)N(C)C[C@@H]2Oc3ccc(NC(=O)CCCCCC(=O)Nc4ccccc4N)cc3CC(=O)N([C@H](C)CO)C[C@@H]2C)cc1 | . | -2 | . | . | . | . | .
Cc1ccc(-c2cc(-c3ccc(C)cc3)[n+](-c3ccc(C(=O)O)cc3)c(-c3ccc(C)cc3)c2)cc1 | 19 | 4 | -5 | -4 | 24 | . | .
CN1c2ccccc2Oc2nnc(Cl)cc21 | 28* | . | -3 | 5 | 7 | 51* | 38*
C[C@@H]1CCCCO[C@@H](CN(C)C(=O)Nc2ccccc2)[C@H](C)CN([C@H](C)CO)C(=O)c2cc(NS(=O)(=O)c3ccc(F)cc3)ccc2O1 | . | -2 | . | . | . | . | .
Cc1cc(C)n2cc(CSC3=NCCS3)nc2n1 | 53* | 6 | -1 | -5 | 3 | 190* | 155*
CCOC(=O)C1CCN(S(=O)(=O)c2ccc3c4c(cccc24)C(=O)N3CC)CC1 | 43* | -1 | 1 | -4 | 27 | 49* | 30*
COc1ccc(C(=O)NNC(=S)NC(=O)/C=C/c2cccs2)cc1 | 0 | . | -2 | 6 | 0 | . | .
O=S1(=O)CCN2C=C(Br)C=C(Br)C2=N1 | 29* | -1 | -1 | 0 | 30 | 133* | 105*
Nc1nnc(-c2ccncc2)s1 | 52* | 0 | 1 | -7 | 9 | 5 | -1
O=C(Nc1ccccc1)c1ccccc1N=Cc1cccc(O)c1 | 41* | -1 | -4 | 7 | 8 | 51* | 40*
Cc1cc(OCC(=O)N2CCC(C(N)=O)CC2)c2c3c(c(=O)oc2c1)CCCC3 | 17 | 1 | -3 | -6 | -2 | . | .
O=C(C1CCC1)N1C[C@H]2[C@@H](c3ccccc31)[C@@H](CO)N2C(=O)Nc1cccc(F)c1 | . | 5 | . | . | . | . | .
CCOc1c2ccc(C(=O)NCCc3ccc(C)cc3)cc2nn1CC | 51* | -2 | -2 | 6 | 1 | 121* | 105*
COc1ccc(CNC(=O)c2cnc3scc(C)n3c2=O)cc1 | 12 | 2 | -7 | 4 | 29 | . | .
COC(=O)C1=C(c2ccccc2OCc2ccccc2)C[C@@H]2CC[C@H]1N2C(=O)NCCOc1ccccc1Cl | 46* | 0 | -5 | -3 | -6 | 179* | 122*
C[C@H]1CN([C@@H](C)CO)C(=O)Cc2cc(NC(=O)CCCN(C)C)ccc2O[C@H]1CN(C)S(=O)(=O)c1ccccc1 | . | 1 | . | . | . | . | .
Cc1c(C)c2ccc(OCC(=O)N3CCN(c4ccc(F)cc4)CC3)c(C)c2oc1=O | -5 | 14 | -3 | 0 | 6 | . | .
